Experimental data from publication PMC4336329 (PLoS ONE, 2015).
The campaign covered roughly 310,000 compounds. About 14,000 (4.5%) showed an effect of 50% or more. The effect is printed as a negative number. This is one part of a sample in which strong results are shown more often than they occur.

target: human ether-à-go-go-related gene (hERG) potassium channel (human, UniProt Q12809); assay: primary screen, population patch clamp on CHO cells stably expressing hERG; higher = less effect of the substance
Sequence (Q12809 whole entry, looked up): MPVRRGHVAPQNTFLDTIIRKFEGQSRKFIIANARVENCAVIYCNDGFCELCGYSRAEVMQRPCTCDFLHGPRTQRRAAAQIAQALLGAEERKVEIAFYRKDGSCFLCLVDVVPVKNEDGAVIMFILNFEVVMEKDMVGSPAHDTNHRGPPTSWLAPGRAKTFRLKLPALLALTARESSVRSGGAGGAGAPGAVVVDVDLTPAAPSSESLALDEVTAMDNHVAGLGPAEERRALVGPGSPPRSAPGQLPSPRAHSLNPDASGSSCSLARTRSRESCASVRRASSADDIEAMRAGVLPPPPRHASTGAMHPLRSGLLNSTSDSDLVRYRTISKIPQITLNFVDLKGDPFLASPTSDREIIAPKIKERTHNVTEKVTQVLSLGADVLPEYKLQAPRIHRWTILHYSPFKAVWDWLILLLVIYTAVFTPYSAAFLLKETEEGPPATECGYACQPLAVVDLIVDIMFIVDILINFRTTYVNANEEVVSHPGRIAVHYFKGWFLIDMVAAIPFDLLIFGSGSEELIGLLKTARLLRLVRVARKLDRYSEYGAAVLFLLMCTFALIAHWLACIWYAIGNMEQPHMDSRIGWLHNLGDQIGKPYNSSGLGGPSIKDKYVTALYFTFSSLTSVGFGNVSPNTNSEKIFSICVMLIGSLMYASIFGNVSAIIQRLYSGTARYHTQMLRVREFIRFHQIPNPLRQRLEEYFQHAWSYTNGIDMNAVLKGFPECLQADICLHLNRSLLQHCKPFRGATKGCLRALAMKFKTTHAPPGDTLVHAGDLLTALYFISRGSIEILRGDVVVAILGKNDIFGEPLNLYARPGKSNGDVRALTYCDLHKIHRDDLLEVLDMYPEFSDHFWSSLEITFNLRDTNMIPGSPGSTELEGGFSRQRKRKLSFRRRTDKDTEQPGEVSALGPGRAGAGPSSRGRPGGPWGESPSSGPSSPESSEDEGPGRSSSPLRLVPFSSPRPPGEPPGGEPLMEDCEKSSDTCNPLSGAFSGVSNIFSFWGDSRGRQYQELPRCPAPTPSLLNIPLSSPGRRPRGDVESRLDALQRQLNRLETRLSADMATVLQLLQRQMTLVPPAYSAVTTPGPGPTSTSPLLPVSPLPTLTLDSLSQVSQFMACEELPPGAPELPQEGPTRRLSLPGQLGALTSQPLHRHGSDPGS
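Note: peak tail current of the secondary pulse compared with the same well before compound.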

First: CCCCCCNc1cc2n(c(=O)n1)CCc1cc(OC)c(OC)cc1-2
Second: CCn1c(SCC(=O)Nc2ccc(OC)c(OC)c2)nnc1-c1cccs1
The “hERG current change (%, negative = inhibition) at 10uM” value of the first is lower: -46.7% for the first, -14.1% for the second.

Compared with `CCOc1ccc(C(C)NC(=O)c2ccc3c(c2)NC(=O)C(C)S3)cc1OCC` (centres unmarked), `COc1ccc(C(C)=O)cc1COC(=O)CNC(=O)c1ccc(Cl)cc1` is lower in “hERG current change (%, negative = inhibition) at 10uM” value: 1.73% for the first, -4.06% for the second.

First: O=C(CS(=O)(=O)c1c[nH]c2ccccc12)NC1CCCCC1
Second: O=C(CCC1=NS(=O)(=O)c2ccccc2N1)NC1CCCCCCC1
The “hERG current change (%, negative = inhibition) at 10uM” value of the first is lower: -8.19% for the first, 2.57% for the second.

Going from `CSc1ccc(/C=N/N2CCN(Cc3ccccc3)CC2)cc1` to `CSc1ccc(/C=N/NC(=O)CN2CCN(Cc3ccccc3)CC2)cc1`, the “hERG current change (%, negative = inhibition) at 10uM” value falls from -5.46% to -74.6%.

Compared with `Cc1ccc(/C=N/NC(=O)CN2CCN(Cc3ccccc3Cl)CC2)o1`, `Cc1ccc(/C=N/NC(=O)CN2CCN(Cc3ccccc3)CC2)o1` is higher in “hERG current change (%, negative = inhibition) at 10uM” value: -23.5% for the first, -11.7% for the second.

Compared with `Cc1ccc(CN2CCN(CC(=O)N/N=C/c3ccc(C)o3)CC2)cc1`, `CSc1ccc(/C=N/NC(=O)CN2CCN(Cc3ccc(C)cc3)CC2)cc1` is higher in “hERG current change (%, negative = inhibition) at 10uM” value: -64.2% for the first, -63.2% for the second.

Going from `CSc1ccc(/C=N\NC(=O)CNc2ccc(C)cc2)cc1` to `CSc1ccc(/C=N/NC(=O)CN2CCN(Cc3ccc(Cl)cc3)CC2)cc1`, the “hERG current change (%, negative = inhibition) at 10uM” value falls from -2.08% to -35.1%.

Compared with `CSc1ccc(/C=N/NC(=O)CN2CCN(Cc3ccccc3Cl)CC2)cc1`, `CCN1CCN(C(=O)c2ccc3c(c2)N(Cc2ccc(F)cc2)C(=O)c2ccccc2S3=O)CC1` (centres unmarked) is higher in “hERG current change (%, negative = inhibition) at 10uM” value: -37.5% for the first, -9.09% for the second.

Going from `CSc1nnc(-c2ccc(S(=O)(=O)N3CCOCC3)cc2)n1C` to `CCc1ccc(-c2cc(C)no2)cc1S(=O)(=O)N1CCN(c2ccccc2)CC1`, the “hERG current change (%, negative = inhibition) at 10uM” value rises from -25% to 3.41%.

Going from `Cc1cccc(C(=O)NCCNC(=O)c2cccnc2)c1` to `Cc1ccc(S(=O)(=O)Nc2cccc(C(=O)NCCCN3CCOCC3)c2)cc1F`, the “hERG current change (%, negative = inhibition) at 10uM” value falls from 18.6% to -10.2%.

Compared with `COc1ccc(Nc2nc(NCc3ccco3)nc(N/N=C/c3ccccc3F)n2)cc1`, `COc1ccc(NC(=O)CSc2nnc(-c3ccccc3)n2Cc2ccco2)cc1OC` is lower in “hERG current change (%, negative = inhibition) at 10uM” value: -12.3% for the first, -34.6% for the second.

First: COc1cc(C(F)(F)F)c(C(=O)N(C)Cc2cc(Cl)cc(Cl)c2)cn1
Second: CCn1ncc(/C=N\NC(=O)c2cc(-c3ccc(C)cc3C)nc3ccccc23)c1C
The “hERG current change (%, negative = inhibition) at 10uM” value of the first is lower: -18.9% for the first, -8.84% for the second.

Going from `CC(=NCCCn1ccnc1)C1=C(O)c2ccccc2C1=O` to `O=C1C(C=NCCCn2ccnc2)=C(O)c2ccccc21`, the “hERG current change (%, negative = inhibition) at 10uM” value rises from -68% to -8.86%.

Compared with `CCN(CC)CCCN=C(C)C1=C(O)c2ccccc2C1=O`, `CCCN(CC(=O)Nc1ccc(Cl)cc1Cl)C(=O)CC(NC(C)=O)c1ccccc1` (centres unmarked) is higher in “hERG current change (%, negative = inhibition) at 10uM” value: -41.2% for the first, 0.715% for the second.

Going from `CCOC(=O)N1CCN(C(=O)COc2ccc(S(=O)(=O)NC3CCCCC3)cc2C)CC1` to `Cc1ccc(S(=O)(=O)N2CCN(C(=O)c3ccco3)CC2)cc1C`, the “hERG current change (%, negative = inhibition) at 10uM” value rises from -16.9% to -4.01%.

Going from `O=C(O)c1ccccc1C(=O)Nc1ccc(-n2nc(C(F)(F)F)cc2C(F)(F)F)cc1` to `Cn1c(CCNC(=O)c2ccccc2F)nnc1SCC(=O)Nc1ccccc1F`, the “hERG current change (%, negative = inhibition) at 10uM” value falls from 12.8% to 3.44%.

First: O=C(CSc1nnc(-c2cccs2)n1Cc1ccco1)Nc1ccc2c(c1)OCO2
Second: Cc1ccc(NC(=O)CSc2nnc(-c3cccs3)n2Cc2ccco2)cc1
The “hERG current change (%, negative = inhibition) at 10uM” value of the first is higher: -14.6% for the first, -61.6% for the second.

Going from `COc1ccc(NC(=O)CSc2nnc(-c3cccs3)n2Cc2ccco2)cc1OC` to `CN(C)c1ccc(NC(=O)CSc2nnc(-c3cccs3)n2Cc2ccco2)cc1`, the “hERG current change (%, negative = inhibition) at 10uM” value rises from -60.6% to -39.4%.

First: COc1ccc(N=C2SC(CC(=O)Nc3ccccc3)C(=O)N2CCc2ccccn2)cc1 (centres unmarked)
Second: COc1ccccc1OCc1ccc(C(=O)c2ccccc2)cc1
The “hERG current change (%, negative = inhibition) at 10uM” value of the first is lower: -32.6% for the first, 17.1% for the second.

Going from `CCOC(=O)c1c(C)oc2ccc(OC(=O)c3cccs3)cc12` to `Cc1ccc(C(=O)c2nocc2C(=O)c2cccs2)cc1`, the “hERG current change (%, negative = inhibition) at 10uM” value falls from -5.96% to -19.7%.

Compared with `Cc1ccc2nc(CSc3nnc(-c4ccco4)o3)cc(=O)n2c1`, `c1coc(-c2nnc(SCc3cn4ccccc4n3)o2)c1` is higher in “hERG current change (%, negative = inhibition) at 10uM” value: -64.9% for the first, -29.7% for the second.

Compared with `COc1ccc(C)cc1-n1nnnc1SCc1cn2ccsc2n1`, `COc1ccc(C)cc1-n1nnnc1SCc1csc(C)n1` is higher in “hERG current change (%, negative = inhibition) at 10uM” value: -28.7% for the first, -16.2% for the second.

Compared with `COc1ccc(C)cc1-n1nnnc1SCc1cc(=O)n2cc(C)ccc2n1`, `Cc1ccc2nc(CSc3nnc(-c4ccco4)n3-c3ccccc3)cc(=O)n2c1` is higher in “hERG current change (%, negative = inhibition) at 10uM” value: -51.1% for the first, -21.1% for the second.

First: Oc1cccc(/C=N/c2c(-c3ccco3)nc3ccccn23)c1
Second: Cc1ccc(-c2cc(-c3ccccc3)no2)c(O)c1
The “hERG current change (%, negative = inhibition) at 10uM” value of the first is lower: 6.9% for the first, 17.4% for the second.

Compared with `Cc1cccc(N(Cc2ccc(Cl)cc2)S(C)(=O)=O)c1`, `COc1ccc(S(=O)(=O)N(CC(=O)NC2CC2)c2ccc(C)cc2)cc1` is lower in “hERG current change (%, negative = inhibition) at 10uM” value: 21.1% for the first, -0.125% for the second.

Compared with `CC1(C)CC(=O)C2=C(C1)NC(=O)C21C(C(=O)OC(C)(C)C)=C(N)Oc2ccc(Br)cc21` (centres unmarked), `COc1ccc(-c2cc(C)no2)cc1S(=O)(=O)N1CCN(C(=O)c2ccco2)CC1` is higher in “hERG current change (%, negative = inhibition) at 10uM” value: -13.1% for the first, -6.28% for the second.

Going from `O=C1CN(C(=O)CSc2ccc(-c3ccc(F)cc3)nn2)c2ccccc2N1` to `CC(=O)c1ccccc1OCc1ccc(C(=O)c2ccccc2)cc1`, the “hERG current change (%, negative = inhibition) at 10uM” value falls from -42.5% to -51.7%.

Going from `Cc1noc(C)c1CSc1nnc2ccc3ccccc3n12` to `CCN(CC(=O)Nc1c(F)cccc1F)C(=O)Cc1c(C)nc2ccccc2c1C`, the “hERG current change (%, negative = inhibition) at 10uM” value falls from -25.1% to -55.1%.

Compared with `COC(=O)CNC(c1ccccc1)c1cc(Br)ccc1NC(=O)CCN1CCOCC1` (centres unmarked), `CCOC(=O)CNC(c1ccccc1)c1cc(Br)ccc1NC(=O)CCN1CCOCC1` (centres unmarked) is lower in “hERG current change (%, negative = inhibition) at 10uM” value: -31.7% for the first, -68% for the second.

First: NNC(=O)CNC(c1ccccc1)c1cc(Br)ccc1NC(=O)CCN1CCOCC1 (centres unmarked)
Second: CCCN(CC(=O)Nc1ccccc1C)C(=O)CSc1ccccc1C
The “hERG current change (%, negative = inhibition) at 10uM” value of the first is lower: 3.67% for the first, 7.42% for the second.

Going from `CC(=O)c1ccc(OCc2ccc(C(=O)c3ccccc3)cc2)cc1` to `CCCN(CC(=O)Nc1ccccc1C)C(=O)CC(NC(=O)c1ccccc1)c1ccccc1` (centres unmarked), the “hERG current change (%, negative = inhibition) at 10uM” value falls from 0.433% to -52.7%.

Compared with `CS(=O)(=O)O.Cc1cccc(/C=C2/C(=O)/C(=C/c3ccccc3C)C3CCC2N3C)c1` (centres unmarked), `CCCN(CC(=O)Nc1ccccc1C)C(=O)Cc1c(C)nc2ccccc2c1C` is lower in “hERG current change (%, negative = inhibition) at 10uM” value: 6.11% for the first, -77.4% for the second.

Compared with `CCC(O)(CC)C(=O)NN(C(=O)CCl)c1ccccc1`, `CCCN(CC(=O)Nc1ccccc1C)C(=O)CCl` is lower in “hERG current change (%, negative = inhibition) at 10uM” value: 8.94% for the first, -0.969% for the second.

First: CCc1ccc(-c2cc(C)no2)cc1S(=O)(=O)N1CCC(C)CC1
Second: CCc1ccc(-c2cc(C)no2)cc1S(=O)(=O)N1CCN(C(=O)c2ccco2)CC1
The “hERG current change (%, negative = inhibition) at 10uM” value of the first is higher: -15.8% for the first, -59.6% for the second.

Compared with `Cc1cc(-c2ccc(C)c(S(=O)(=O)N3CCN(C(=O)c4ccco4)CC3)c2)on1`, `Cc1ccccc1Cn1c(CN2CCN(C(=O)c3ccco3)CC2)nc2c1c(=O)n(C)c(=O)n2C` is higher in “hERG current change (%, negative = inhibition) at 10uM” value: -51.8% for the first, -45% for the second.

First: CCN(CC(=O)Nc1c(F)cccc1F)C(=O)Cc1ccccc1
Second: CCN(CC(=O)Nc1c(F)cccc1F)C(=O)c1cc(C)nc2ccccc12
The “hERG current change (%, negative = inhibition) at 10uM” value of the first is lower: -1.53% for the first, 9.3% for the second.

First: CCCN(CC(=O)Nc1ccccc1C)C(=O)Cc1n[nH]c(=O)c2ccccc12
Second: Cn1c(=O)c2c(nc(CN3CCN(C(=O)c4ccco4)CC3)n2Cc2ccccc2)n(C)c1=O
The “hERG current change (%, negative = inhibition) at 10uM” value of the first is higher: -10.2% for the first, -40.7% for the second.

First: OCCOCCn1c(CCNc2nc(-c3ccc(Cl)cc3)cs2)nc2cc(Cl)c(Cl)cc21
Second: Cn1c(=O)c2c(nc(CN3CCN(C(=O)c4ccco4)CC3)n2Cc2ccc(Cl)cc2)n(C)c1=O
The “hERG current change (%, negative = inhibition) at 10uM” value of the first is higher: 3.83% for the first, -64.8% for the second.

First: Cc1nnc(SCC(=O)c2ccc(Cl)cc2)s1
Second: Cc1ccc(Cn2c(CN3CCN(C(=O)c4ccco4)CC3)nc3c2c(=O)n(C)c(=O)n3C)cc1
The “hERG current change (%, negative = inhibition) at 10uM” value of the first is higher: -9.82% for the first, -54.2% for the second.

Going from `CC(=O)Cn1c(CN2CCN(C(=O)c3ccco3)CC2)nc2c1c(=O)n(C)c(=O)n2C` to `CC(C)Cn1c(CN2CCN(C(=O)c3ccco3)CC2)nc2c1c(=O)n(C)c(=O)n2C`, the “hERG current change (%, negative = inhibition) at 10uM” value falls from 16% to -12.2%.

Compared with `Cn1c(=O)c2c(nc(CN3CCN(C(=O)c4ccco4)CC3)n2Cc2ccc(F)cc2)n(C)c1=O`, `Cn1c(=O)c2c(nc(CN3CCN(C(=O)c4ccco4)CC3)n2Cc2cccc(Cl)c2)n(C)c1=O` is lower in “hERG current change (%, negative = inhibition) at 10uM” value: -44.8% for the first, -60.1% for the second.

`O=C(NCc1ccccn1)[C@H]1C[C@@H]1[C@H](NP(=O)(c1ccccc1)c1ccccc1)c1ccccc1` was tested, and the “hERG current change (%, negative = inhibition) at 10uM” value was -9%.
